Activity calls are given as the source filed them. Calls follow the shape of the dose curve; as a rule, active = well fitted curve in the direction sought with a large enough effect in the repeat runs; inconclusive = weak or mixed curves; inactive = flat fitted curve, though single readings scatter.
assay: qHTS assay to test for compound auto fluorescence at 535 nm (green) in HEK293 cell free culture (AID 720682); conditions: cell-free medium, green autofluorescence 485/535 nm, stronger effect = higher value; series mostly up to 91.3 µM
Source text: U.S. Tox21 Program National Center for Advancing Translational Sciences [NCATS] NIH Chemical Genomics Center [NCGC] U.S. Environmental Protection Agency [EPA] National Institutes of Environmental Health Sciences [NIEHS] National Toxicology Program [NTP] U.S. Food and Drug Administration [FDA] Tox21 Assay Overview: Compound auto fluorescence often interferes with screening of the compound library against various biological targets and signaling pathways. Some of these compounds may have fluorophoric properties. Such properties may interfere with the assay outputs resulting in false positives and/or negatives. To decrease such complications and ensure the compound activities are relevant in terms of biological response, the Tox21 10K compound library was screened for auto fluorescence. From the fluorophores used as reporter signals in our screening assays, the auto fluorescence equivalencies of compounds against three fluorophores have been evaluated: Triamterene, Fluorescein and Rose Bengal sodium for blue, green and red fluorescence, respectively. The fluorescence intensities were measured using Excitation/Emission wavelengths at 405/460nm, 485/535nm and 540/590nm for blue, green and red labels, respectively. This assay includes the green fluorescence data.
Tox21 Assay Protocol Summary: 5 uL of culture medium (DMEM containing 10% FBS) per well was dispensed into black wall/clear bottom 1536-well plates using a Multidrop Combi Dispenser (ThermoFisher Scientific, Waltham, MA). After 23 nL compound or DMSO vehicle was transferred into assay plate by a pintool work station (Kalypsys, San Diego, CA), fluorescence intensities in the assay plates were measured by an Envision (PerkinElmer, Shelton, CT) plate reader using three labels for measuring blue, green and red fluorescence at […] 460, 535 and 590nm respectively.
% is scaled to controls: 0 for no effect and ±100 for the full control effect.

| Compound | outcome | activity change |
| --- | --- | --- |
| CC(=O)c1sc(C)nc1C | inactive | – |
| COc1ccc(S(=O)(=O)N2c3ccc(Cl)cc3[C@@](O)(c3ccccc3Cl)[C@H]2C(=O)N2CCC[C@@H]2C(N)=O)cc1OC | inactive | – |
| COc1ccc2c(c1)C(=O)N(CCc1ccc(S(=O)(=O)NC(=O)NC3CCCCC3)cc1)C(=O)C2(C)C | – | 0.0882% [at 18.6 µM] (inactive) |
| C[Si](C)=O | – | -0.0646% [at 9.17 µM] (inactive) |
| O=C(CCNNC(=O)c1ccncc1)NCc1ccccc1 | inactive | – |
| N[C@@H](CCC(=O)Nc1ccc([N+](=O)[O-])cc1)C(=O)O | inactive | – |
| CCCOC(OCCC)OCCC | inactive | – |
| CC(N)C(=O)OC(C)(C)Cc1ccc(Cl)cc1 (stereo not given) | inactive | – |
| CC(=O)c1ccc2c(c1)Cc1ccccc1-2 | inactive | – |
| COc1ccc(OC)c(Cl)c1 | inactive | – |
| COc1cc(N)ccc1C | inactive | – |
| CC(C(=O)O)c1ccc2c(c1)CC(=O)c1ccccc1S2 (stereo not given) | inactive | – |
| CC(S)C(=O)NCC(=O)O (stereo not given) | inactive | – |
| CCOC(=O)CC(=O)c1ccccc1 | inactive | – |
| O=P(O)(O)OP(=O)(O)O | inactive | – |
| CCC(C=O)CC | inactive | – |
| O=C(O)c1cc(Cl)cc([N+](=O)[O-])c1Cl | inactive | – |
| CC(=O)N[C@@H](CCC(=O)O)C(=O)O | inactive | – |
| CC(=O)NCc1c(I)c(NC(C)=O)c(I)c(C(=O)O)c1I | inactive | – |
| COc1cc(C(=S)N2CCOCC2)cc(OC)c1OC | inactive | – |

| Compound | outcome | activity change |
| --- | --- | --- |
| CC1(CO)CN(c2ccccc2)NC1=O (stereo not given) | inactive | – |
| CCc1ccc(C=O)cc1 | inactive | – |
| COc1nccnc1NS(=O)(=O)c1ccc(N)cc1 | inactive | – |
| CCCCCCN | inactive | – |
| FC(F)(F)c1ccccc1-n1ccnc1 | inactive | – |
| CCCCCCCCCC(C)=O | inactive | – |
| NCCS | inactive | – |
| CCN(CC)CC(=O)Nc1c(C)cccc1C | inactive | – |
| CCCCCCCCCCCCCC | inactive | – |
| COc1ccc(C2CNC(=O)C2)cc1OC1CCCC1 (stereo not given) | – | 0.0153% [at 18.6 µM] (inactive) |
| CCC(C)(CCC(C)C)C(=O)O (stereo not given) | inactive | – |
| CC(C)C[C@H](NC(=O)CNC(=O)[C@H](Cc1ccc(O)cc1)NC(=O)[C@H](CO)NC(=O)[C@H](Cc1c[nH]c2ccccc12)NC(=O)[C@H](Cc1cnc[nH]1)NC(=O)[C@@H]1CCC(=O)N1)C(=O)N[C@@H](CCCN=C(N)N)C(=O)N1CCC[C@H]1C(=O)NCC(N)=O (stereo in doubt) | inactive | – |
| COCCOCCOCCOCCO | inactive | – |
| CCNC(=O)C1CC(C)CCC1C(C)C (stereo not given) | inactive | – |
| CCCCC(CC)COCCO (stereo not given) | inactive | – |
| C[Si](C)(C)C | inactive | – |
| CC1=CCC(C(C)C)=CC1 | inactive | – |
| O=C(O)Cc1ccc(Cl)cc1Cl | inactive | – |
| c1ccc2nccnc2c1 | inactive | – |
| CC(COC(C)(C)C)OCCCO (stereo not given) | inactive | – |

— PubChem BioAssay (Tox21)
